Bioassay records: PubChem BioAssay, The Scripps Research Institute Molecular Screening Center
hgDAF-12 ag: hgDAF-12 agonism, primary luciferase screen. HEK293 GAL4-hgDAF12 UAS-luciferase reporter, agonist luminescence; normalized to butyrate control. activation, % at 6.8 µM. actives 1.8% (n = 370,000);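 active = activation above a cutoff set at the mean of all screened compounds plus 3 SD, cut at about 10% in these data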;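 also: 0% = DMSO wells and 100% = sodium butyrate wells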
DAX1 inh-1: NR0B1 (DAX1) inhibition; P51843; HEK293 Gal4-DAX1 luciferase reporter, luminescence; inhibition, % at 6.75 µM; actives 0.99% (n = 340,000);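 active = inhibition above the mean over all tested compounds plus 3 SD, cut at about 4.2% in these data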;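 also: 0% = DAX1-transfected cells with DMSO and 100% = empty-vector control cells with DMSO; inhibition shows as a rise in luminescence from relieved DAX1 repression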
Target sequence (P51843 207-470 limits assumed): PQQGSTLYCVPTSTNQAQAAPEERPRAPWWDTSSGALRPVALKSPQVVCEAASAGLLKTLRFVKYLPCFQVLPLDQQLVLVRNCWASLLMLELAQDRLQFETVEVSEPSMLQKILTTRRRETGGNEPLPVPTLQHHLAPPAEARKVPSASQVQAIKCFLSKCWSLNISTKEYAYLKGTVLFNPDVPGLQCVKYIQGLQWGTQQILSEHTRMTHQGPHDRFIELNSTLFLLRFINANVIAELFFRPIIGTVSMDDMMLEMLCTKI
ssDAF-12 act: activators of S. stercoralis DAF-12 nuclear receptor; activation, % at 6.8 µM; AID 652126; actives 1% (n = 370,000); HEK293 ssDAF-12/GRIP1 lit1-tk-luc reporter, luminescence; % of 3 µM dafachronic acid response;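 active = activation above the mean over all tested compounds plus 3 SD, cut at about 0.9% in these data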;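 also: 0% = DMSO-only wells and 100% = 3 µM delta7-dafachronic acid wells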
DAX1 inh-2: inhibitors of DAX1 repression of SF-1 activated StAR promoter | HEK293T StAR-luciferase reporter, SF-1/DAX-1 repression relief | inhibition, % at 6.8 µM | actives 1.1% (n = 370,000) | AID 652010;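 active = inhibition above the mean over all tested compounds plus 3 SD, cut at about 3.6% in these data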;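 also: 0% = DAX-1 cells with DMSO and 100% = cells lacking DAX-1 with DMSO; higher inhibition means more luminescence from relief of DAX-1 repression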
hcDAF-12 act: activators of H. contortus DAF-12 nuclear receptor. HEK293 hcDAF-12 lit1-tk-luc reporter, luminescence; 0% DMSO, 100% Δ7-dafachronic acid. activation, % at 6.8 µM. actives 1.4% (n = 370,000). AID 652067;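 active = activation above the mean of all tested compounds plus 3 SD, cut at about 5.5% in these data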;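 also: 100% = response to 3 µM Δ7-dafachronic acid high control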
* = called active by the depositor; . = not tested or not shown. This is a sample that favours compounds with a hit; in the whole collection about 4.1% have one here.

SMILES	hgDAF-12 ag	DAX1 inh-1	ssDAF-12 act	DAX1 inh-2	hcDAF-12 act
O=C(NNC(=S)Nc1ccccc1)NNC(=S)Nc1ccccc1	1	0	-1	0	0
CCCCCCCCN1C(=O)[C@@H](CC(=O)NCc2ccc(OC)c(OC)c2)C[C@@]2(C(=O)OC)C1=C[C@H](COCc1ccccc1)O[C@@H]2C	3	.	-2	0	0
COc1ccc(C(=O)CCNc2cccc(Cl)c2)cc1	5	1	-1	1	2
COc1ccc2c(=O)c3c(=O)n(CCc4ccccc4)c(C(C)C)nc3oc2c1	0	4.7*	-1	0	1
COC(=O)[C@]12C[C@H](CC(=O)NCc3ccc(OC)c(OC)c3)C(=O)N(CCC3=CCCCC3)C1=C[C@H](C(C)C)O[C@@H]2C1CC1	0	.	-2	-2	-3
O=S(=O)(NCc1ccccc1)NCc1cccc(C(F)(F)F)c1	-2	4.7*	-1	0	-3
O=C(N[C@H](C(=O)N1CCC[C@H]1C(=O)NCCc1ccccc1Cl)c1ccccc1)c1ccc(Cl)cc1Cl	-2	.	-1	-1	0
COc1ccc(N2C(=O)c3ccccc3NC23CCC(C)CC3)cc1 (configuration not stated)	13*	1	-1	1	2
CN(C)C(=O)C[C@H]1C[C@@H]2c3cc(NC(=O)NC4CCCC4)ccc3O[C@@H]2[C@@H](CO)O1	0	.	0	0	-1
CC(C)NCc1nnc(-c2ccc(Cl)cc2)o1	-1	0	-2	1	0
O=C1CCNc2c(Cl)cccc21	1	0	0	0	2
CC(=O)c1c(C(C)=O)c(C)n(NC(=O)c2ccncc2)c1C	-1	5.7*	-1	-1	0
Cc1ccc(-n2nc(C)c3c(C(=O)OCC(=O)N(C)C4CCS(=O)(=O)C4)cc(-c4ccccc4)nc32)cc1 (configuration not stated)	-3	0	-1	0	6.2*
O=C(COC(=O)c1ccc2c(c1)OCO2)Nc1ccccc1OC(F)F	2	-1	-1	-2	0
CN(C)S(=O)(=O)c1ccc(NC(=O)c2ccccn2)cc1	13*	2	0	3	2
COc1ccc(N=C2C(=Nc3ccc(OC)cc3)N(c3ccc(OC)cc3)C(=S)N2c2ccccc2)cc1	9	2	0	2	4
CC(=O)NNC(=O)c1csc(-c2csc(C)n2)n1	0	7.3*	-1	0	-2
Cc1cccc(C(=O)NCC(=O)NNC(=O)c2ccccc2O)c1	0	4	0	0	6.1*
Nc1ccc(-c2cnc(-c3ccc(N)cc3)nc2)cc1	10*	-3	1	2	4
COC(=O)c1cccc(N2C(=O)C[C@](Sc3ccc(OC)cc3)(C(=O)N3CCOCC3)[C@H]2c2ccc(OC)cc2)c1	2	.	-1	-1	-2
COc1cccc(/C=N/N=C(\N)c2nonc2N)c1O	13*	3	0	3	3
COc1c(C)cccc1C(=O)Nc1ccc(CN2CCOCC2)cc1	7	4	-1	4	6.0*
O=S(=O)(CC1NCc2ccccc21)NCCc1ccccc1 (configuration not stated)	2	.	-1	1	-4
CCN1CCN(Cc2ccc(NC(=O)c3cccc(-c4ccc5nc(NC(=O)C6CC6)sc5n4)c3)cc2C(F)(F)F)CC1	0	.	-2	-3	0
Cc1ccccc1NC(=O)c1ccc2c(c1)OCCO2	6	0	-1	1	2
SMILES	hgDAF-12 ag	DAX1 inh-1	ssDAF-12 act	DAX1 inh-2	hcDAF-12 act
CSc1nc(-c2ccc(Cl)cc2)nc(N)c1C#N	0	.	0	0	4
CC(=O)Nc1ccc(C(=O)Nc2ccc3c(c2)OCCO3)cc1	0	-1	-1	0	-1
Cc1cccc2sc(N(CCCN(C)C)C(=O)COc3ccc(Cl)cc3)nc12	1	4.3*	-1	1	0
Cc1c(C(C)(C)C)s/c(=N/S(=O)(=O)c2ccccc2)n1C	-2	-1	0	0	-2
Nc1n[nH]c(N)c1N=Nc1ccc2c(c1)OCO2	9	4.8*	-1	1	2
S=c1nc[nH]c2c1[nH]c1ccc(Cl)cc12	-5	5.1*	0	-1	0
COC(=O)c1sc2nc3c(cc2c1N)C(=O)CC(C)(C)C3	2	0	0	1	1
COC(=O)c1cc2c(c3c4cc(C)ccc4n(S(=O)(=O)c4ccc(C)cc4)c13)C(=O)N(Cc1ccccc1OC)C2	-1	.	-1	0	0
CCOc1cc(/C=C(/C#N)c2nc3ccccc3[nH]2)ccc1Oc1ccc([N+](=O)[O-])cn1	5	0	-1	-1	5.8*
O=C(NCC(=O)N(CCN1CCOCC1)C(C(=O)NC1CCCC1)c1cccs1)c1ccco1 (configuration not stated)	3	4.7*	-1	1	1
O=C(NN=C1CCCC1)c1ccccc1O	11*	3	0	0	0
C[C@H]1[C@@H](OC(=O)Nc2cccc(Cl)c2)CC[C@@]23CCCN2C(=O)CCC[C@@H]13	-4	.	-2	.	-1
CC(C)(C)N1C(=O)c2ccccc2NC(=O)N1Cc1ccc(Br)cc1	1	0	-1	0	4
COc1cc(-c2coc3c(C(=O)Nc4ccc(C(C)C)cc4)cccc23)ccc1O	6	.	0.9*	4.0*	5.6*
COC(=O)[C@]12C[C@H](CC(=O)NCCCCc3ccccc3)C(=O)N(Cc3ccc4c(c3)OCO4)C1=C[C@H](COCc1ccccc1)O[C@@H]2C	1	.	0	-1	1
CCCCCC1(C)NC(=S)N(c2ccccc2)N1 (configuration not stated)	-1	1	-1	0	1
Cc1ccc2c(nc3s/c(=C/c4cccs4)c(=O)n32)c1C	4	2	0	0	6.2*
O=C1C2C3c4ccccc4C(c4ccccc43)[C@@H]2C(=O)N1c1nc(-c2ccccc2)cs1 (some centres not stated)	4	5.0*	-1	0	-2
COc1ccc(Cn2nnc(C(=O)Nc3ccc(F)cc3)c2N)cc1	1	0	0	-1	0
C/C(C=NNC(=O)CSc1nnc(-c2ccccc2)n1-c1ccc(C)cc1)=C\c1ccco1	-1	.	-1	0	-2
N/C(Cc1cccc2ccccc12)=N\OC(=O)c1cccs1	.	1	.	.	.
CCOC(=O)N1CCN(C(=O)C[C@H]2C[C@@]3(C(=O)OC)C(=C[C@H](COCc4ccccc4)O[C@@H]3C)N(Cc3ccc(Cl)cc3Cl)C2=O)CC1	-2	.	-2	0	-4
Cc1noc(C)c1COc1cccc(C(=O)Nc2ccc(Br)cc2F)c1	1	-2	-2	-3	-3
COC(=O)[C@]12C[C@H](CC(=O)N3CCN(C(=O)c4ccco4)CC3)C(=O)N(Cc3ccccc3)C1=C[C@H](C(C)(C)C)O[C@@H]2C	0	.	-1	1	-2
COC(=O)c1c(C)[nH]c(C=O)c1-c1ccccc1	0	.	-1	0	0
